The whole screen tested about 110,000 compounds, of which about 610 (0.55%) were called active. Where a call stands in place of a potency, no number is given. Another 3% or so got no clear call; they are omitted. The sample as a whole holds a higher share of actives than the screen did. Unmarked numbers belong to inactive results. Calls follow the shape of the dose curve; as a rule, active = well fitted inhibition curve with a large enough effect; inconclusive = small, poorly fitted or top-dose-only effect; inactive = no such curve, though single readings can be large or run the other way.
target: Polyunsaturated fatty acid lipoxygenase ALOX15B (Homo sapiens) (UniProt O15296); assay: qHTS Assay for Inhibitors of 15-hLO-2 (15-human lipoxygenase 2); details: purified 15hLO-2, xylenol orange hydroperoxide absorbance; series mostly up to 57.1 µM; also: nearly all actives have a fitted effect of over 60% in size
Sequence (O15296 whole entry, looked up): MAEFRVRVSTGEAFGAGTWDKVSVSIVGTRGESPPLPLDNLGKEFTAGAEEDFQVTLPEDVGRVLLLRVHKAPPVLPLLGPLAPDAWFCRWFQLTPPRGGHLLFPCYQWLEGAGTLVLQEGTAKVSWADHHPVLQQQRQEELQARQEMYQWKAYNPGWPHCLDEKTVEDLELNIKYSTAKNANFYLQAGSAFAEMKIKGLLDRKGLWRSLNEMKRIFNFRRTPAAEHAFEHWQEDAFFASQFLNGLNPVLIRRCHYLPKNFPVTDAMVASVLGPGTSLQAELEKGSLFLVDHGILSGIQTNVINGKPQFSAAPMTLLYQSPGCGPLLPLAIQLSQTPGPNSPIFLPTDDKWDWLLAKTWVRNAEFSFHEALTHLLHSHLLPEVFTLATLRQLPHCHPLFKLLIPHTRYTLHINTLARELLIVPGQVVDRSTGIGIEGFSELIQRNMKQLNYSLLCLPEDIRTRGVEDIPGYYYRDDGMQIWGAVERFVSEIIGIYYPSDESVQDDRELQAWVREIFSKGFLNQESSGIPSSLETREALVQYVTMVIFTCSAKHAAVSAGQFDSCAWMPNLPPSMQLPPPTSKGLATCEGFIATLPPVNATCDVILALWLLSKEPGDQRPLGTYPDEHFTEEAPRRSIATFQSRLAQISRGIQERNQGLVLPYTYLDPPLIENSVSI
Procedure, shortened: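 Purified human 15hLO-2 (50 nM final) preincubated with compounds 15 min at room temperature in 25 mM Hepes pH 7.5, 0.01% Triton X-100, then 45 uM arachidonic acid added for 90 min; hydroperoxide detected via ferrous/xylenol orange, 573/405 nm absorbance ratio.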
Potency is read from the fitted curve at half-maximal effect.

Compound | activity change, negative = inhibition | Potency
CCCCCCSc1nsc(N)n1 | inactive | 
COc1cccc2c1OCC(C(=O)NCc1ccc(Cl)cc1Cl)=C2 | inactive | 
CCOC(=O)Cn1c(-c2cccnc2Cl)nc2ccccc21 | inactive | 
O=c1[nH]c(-c2ccccc2)c(-c2ccccc2)[nH]1 | inactive | 
Cc1cc2cc(CNC(=O)c3cccs3)ccc2[nH]1 | inactive | 
Cc1cccc(-n2ncc(C#N)c2-n2cccc2)c1 | inactive | 
CC1=C(C/C=C(\C)CCCC(C)CCCC(C)CCCC(C)C)C(=O)c2ccccc2C1=O (stereo not given) | -19.6% [at 0.0915 µM] | 
COc1ccc(Nc2ncnc3ccc(OC)cc23)cc1 | 12% [at 0.0915 µM] | 
CCC(C)N1C(=O)S/C(=C/c2ccc(Sc3nc4ccccc4[nH]3)o2)C1=O (stereo not given) | inactive | 
C#C[C@]1(O)CC[C@H]2[C@@H]3CCC4=CC(=O)CC[C@@H]4[C@H]3CC[C@@]21CC | -11.5% [at 0.0915 µM] | 
Oc1ccc(O)c2c(O)cccc12 |  | 12.6 µM (active)
O=[N+]([O-])c1cccc(-c2nnc3c4ccccc4c4ccccc4n23)c1 | inactive | 
CCN1CCN(C(=O)/C=C\C(=O)O)CC1 | inactive | 
COc1cc(C(=O)N2CCOCC2)cc(OC)c1OC | 5.48% [at 0.0915 µM] | 
COC(=O)C1C(=O)NCC1c1ccc(OC)cc1 (stereo not given) | inactive | 
CC1=C(/C=C/C(C)=C/C=C/C(C)=C/C=C/C=C(C)/C=C/C=C(C)/C=C/C(=O)[C@]2(C)C[C@@H](O)CC2(C)C)C(C)(C)C[C@H](O)C1 | 24.6% [at 0.0915 µM] | 
CC(=O)c1cccc(NC(=O)C2CCCN2S(=O)(=O)c2cccc3nsnc23)c1 (stereo not given) | inactive | 
COc1ccc(-c2c(C)cc3oc(=O)cc(-c4ccccc4)c3c2C)cc1C=O | -27.8% [at 0.0915 µM] | 
CCOC(=O)c1cnc(SC)nc1Sc1ccc(Cl)cc1Cl | inactive | 
CCCn1c(C(Cc2ccccc2)NC(=O)COC)nc2ccccc21 (stereo not given) | inactive | 

From PubChem BioAssay AID881 (National Center for Advancing Translational Sciences (NCATS), 2007)
